A selection: hits, their analogues and other compounds. The true share with any hit is near 3.4%.
FXN GAA850 act = frataxin GAA850 promoter activation; HEK293 lucGAA850 FXN promoter luciferase reporter, 24 h; percent of 10 µM SAHA response; activation, % at 6 µM; 360,000 tested, 0.56% active;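 active means activation above the average of all compounds screened plus 3 SD, cutoff fixed separately per campaign, cut at about 7.5% in these data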
NR2F2 inh = inhibitors of human COUP-TFII (NR2F2) | P24468 | HEK293T NGFI-A luciferase reporter, luminescence | inhibition, % at 8.6 µM | 370,000 tested, 0.7% active | AID 686940;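 active means inhibition above a per-plate cutoff, mean inhibition of test wells between control levels plus 3 SD, cut at about 38% in these data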;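 further: cells cotransfected with COUP-TFII expression vector driving the NGFI-A reporter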
Target sequence (P24468 whole entry, looked up): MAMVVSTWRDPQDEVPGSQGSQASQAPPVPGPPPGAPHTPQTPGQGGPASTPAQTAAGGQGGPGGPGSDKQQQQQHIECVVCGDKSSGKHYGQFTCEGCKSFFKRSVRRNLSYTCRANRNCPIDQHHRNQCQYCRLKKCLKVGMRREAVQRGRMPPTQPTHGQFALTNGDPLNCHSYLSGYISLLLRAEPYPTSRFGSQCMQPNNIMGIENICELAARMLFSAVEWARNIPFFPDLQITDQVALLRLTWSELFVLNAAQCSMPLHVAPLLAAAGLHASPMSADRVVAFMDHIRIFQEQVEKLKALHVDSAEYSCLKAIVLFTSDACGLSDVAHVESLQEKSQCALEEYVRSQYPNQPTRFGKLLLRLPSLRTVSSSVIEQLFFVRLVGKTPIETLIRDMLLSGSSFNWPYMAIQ
GalR3 antag = antagonists of human GalR3; inhibition, % at 3 µM; HEK293 GalR3-CNG cAMP membrane potential fluorescence; galR3 body fused to GalR1 C-terminus; O60755; 360,000 tested, 0.44% active;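 active means inhibition above the screen-wide average plus 3 SD, cut at about 13% in these data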;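 further: forskolin and galanin both at EC90 stimulate the cells; cAMP rise reported by CNG channel membrane potential dye signal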
Target sequence (O60755 1-299 limits assumed): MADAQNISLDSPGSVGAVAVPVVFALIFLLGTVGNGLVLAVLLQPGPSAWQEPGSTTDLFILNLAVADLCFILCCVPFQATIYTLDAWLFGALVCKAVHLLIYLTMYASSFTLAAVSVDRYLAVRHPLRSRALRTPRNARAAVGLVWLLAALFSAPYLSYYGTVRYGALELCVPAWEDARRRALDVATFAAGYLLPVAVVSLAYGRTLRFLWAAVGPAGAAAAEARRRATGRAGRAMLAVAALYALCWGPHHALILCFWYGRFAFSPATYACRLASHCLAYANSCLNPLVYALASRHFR
Cardio protect = myocardial damage modulation in H9c2 cells | protection from H2O2 cell death, % at 20 µM | H9c2 cardiomyocytes, H2O2 injury protection, ATPLite, 2 h | 360,000 tested, 0.63% active;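 active means compounds giving at least 50% protection of heart cells from peroxide-induced death in the single-dose screen, raw or plate-pattern-corrected value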
SMARCA2 activ = SMARCA2 function activation, primary screen; MG213 cells, MMTV-luciferase reporter, dexamethasone, overnight; activation, % at 9.1 µM; 370,000 tested, 1% active; AID 652017; in the data active means activation above about 7.8%
Gli-Sufu block = antagonists of Gli-Sufu signaling; AID 588413; inhibition, % at 5 µM; 340,000 tested, 0.74% active; Sufu-KO-LIGHT fibroblasts, Gli luciferase reporter luminescence;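 active means inhibition above about 55%, limit read from the data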
Gli-Sufu confirm = confirmation of Gli-SUFU pathway antagonists; shares compounds with Gli-Sufu block; AID 602428; Sufu-KO-LIGHT cells, Gli luciferase reporter, luminescence; 2,500 tested, 40% active; inhibition, % at 5 µM;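 active means mean inhibition at 5 µM reaching about 45%, limit read from the data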
SufuKO cytotox = cytotoxic in Gli-SUFU antagonist counter-screen. Sufu-KO-LIGHT cells cytotoxicity, ATP luminescence. 2,500 tested, 32% active. cytotoxicity, % at 5 µM. shares compounds with Gli-Sufu block;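 active means mean cytotoxicity at 5 µM above about 25%, limit read from the data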;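 further: cells exposed to compound overnight for roughly 16 to 18 hours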
Wnt3a cs = counter-screen for Gli-SUFU antagonists: Wnt3a reporter inhibition | shares compounds with Gli-Sufu block | Wnt-LIGHT cells, Wnt3a-driven luciferase reporter, luminescence | inhibition, % at 6.25 µM | 2,500 tested, 20% active | AID 651995;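 active means mean inhibition above about 25%, limit read from the data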
Large screens that a line does not name were inactive (follow-up assays come after a bar, where shown).

O=C1OCCC1Sc1nnc(-c2ccc(Cl)cc2Cl)o1 (centres undefined)	none | Gli-Sufu confirm 67 | SufuKO cytotox inactive | Wnt3a cs 78
Cc1ncccc1C(=O)N1CCCC(C(=O)c2ccc3c4c(cccc24)CC3)C1 (centres undefined)	none
CC(C)CCN(C)C1CCN(C(=O)Nc2ccc(Cl)cc2)CC1	none (no result: FXN GAA850 act, GalR3 antag, Cardio protect, Gli-Sufu block)
Cc1cccc(/C=N/Nc2cc(N3CCOCC3)nc(N3CCOCC3)n2)c1	Gli-Sufu block 60 | Gli-Sufu confirm inactive | SufuKO cytotox 34 | Wnt3a cs inactive
COc1ccc(CCCC(=O)O)c(C)c1	Gli-Sufu block 95 | Gli-Sufu confirm inactive | SufuKO cytotox inactive | Wnt3a cs inactive
C#CCOC(=O)C[N+](C)(C)CC#Cc1ccccc1	none
Cc1cc(C)nc(Nc2cccc(C(F)(F)F)c2)n1	none
COc1cc2c(cc1OC)-c1cc(N3CCc4ccccc43)nc(=O)n1CC2	none
COc1cc2c(cc1OC)C(C)N(C(=O)c1cc3c(s1)-c1ccccc1OC3)CC2 (centres undefined)	none
O=C(CN(Cc1ccccc1)C(=O)CCC(=O)Nc1nccs1)NCC1CCCO1 (centres undefined)	none | Gli-Sufu confirm inactive | SufuKO cytotox inactive | Wnt3a cs inactive
CCn1c2ccccc2c2cc(NC(=O)c3cc(OC)cc(OC)c3)ccc21	Gli-Sufu block 59 | Gli-Sufu confirm 62 | SufuKO cytotox 55 | Wnt3a cs inactive
Cc1ccc(NC(=O)C2CC(=O)N(C(C)C)C2)cc1C (centres undefined)	none
CCN(CC)S(=O)(=O)c1ccc(S(=O)(=O)N2CCCC(C(=O)NC3CC3)C2)cc1 (centres undefined)	Gli-Sufu block 60 | Gli-Sufu confirm 46 | SufuKO cytotox inactive | Wnt3a cs inactive
CCOc1ccccc1NS(=O)(=O)c1ccc(-c2cnc(C3CC3)o2)cc1	Gli-Sufu block 55 | Gli-Sufu confirm 59 | SufuKO cytotox 56 | Wnt3a cs inactive
CC1=NN(C(N)=S)C(=O)C1N=Nc1ccc(O)cc1 (centres undefined)	Gli-Sufu block 57 | Gli-Sufu confirm inactive | SufuKO cytotox inactive | Wnt3a cs inactive
O=C(CN1CCCC1)N/N=C/c1c(O)ccc2ccccc12	none | Gli-Sufu confirm 66 | SufuKO cytotox 37 | Wnt3a cs 60
CCN1C(=NCCOC)N[C@@H](c2cccc(C(F)(F)F)c2)C(C(=O)OC)=C1C	none
COc1ccccc1CNC(=O)CSc1nc2ccccc2c(=O)n1CCCN1CCOCC1	none
CC1COCC(C)N1S(=O)(=O)c1ccc2c(c1)CCN2C(=O)C1CCC1 (centres undefined)	none (no result: FXN GAA850 act, GalR3 antag, Cardio protect, Gli-Sufu block)
COC(=O)c1c(NC(=O)c2ccco2)sc(C(=O)N2CCCC2)c1C	none
NCC(=O)Nc1ccc(Cl)cc1C(=O)c1ccc[nH]1	none | Gli-Sufu confirm inactive | SufuKO cytotox inactive | Wnt3a cs inactive
COc1ccc(N2CCN(c3ncnc4nc[nH]c34)CC2)cc1	none
O=C(c1cc(Cl)cc(Cl)c1)N1CC[C@H]2[C@H](CCCN2Cc2ccccc2)C1	none (no result: FXN GAA850 act, GalR3 antag, Cardio protect, Gli-Sufu block)
CCN(CC)S(=O)(=O)c1ccc(C)c(NC(=S)N2CCN(Cc3ccc4c(c3)OCO4)CC2)c1	Gli-Sufu block 64 | Gli-Sufu confirm inactive | SufuKO cytotox inactive | Wnt3a cs inactive
O=C(Cc1ccc(F)cc1)NCCS(=O)(=O)N1CCN(c2ccccc2)CC1	Gli-Sufu block 97 | Gli-Sufu confirm inactive | SufuKO cytotox inactive | Wnt3a cs inactive
Cc1ccc(NC(=O)NCc2c(C)nn(C)c2C)cc1Cl	none
C=CCC[C@@H](Cc1ccc(F)cc1)C(=O)OC[C@@H](Cc1c[nH]c2ccccc12)NC(=O)[C@H](CC=C)CC(=O)N[C@H](CO)Cc1ccccc1	none
c1ccc(Cn2c(-c3ccco3)nc3nc4ccccc4nc32)cc1	none
CCCCN(CC)S(=O)(=O)c1ccc(C(=O)Nc2nnc(CSC)o2)cc1	none
O=C(c1ccccc1)c1cc([N+](=O)[O-])ccc1N1CCOCC1	none | Gli-Sufu confirm 56 | SufuKO cytotox 53 | Wnt3a cs inactive
CCOc1cc(C(=O)OCc2cccc(OC)c2OC)ccc1OCC(=O)N1CCOCC1	Gli-Sufu block 71 | Gli-Sufu confirm inactive | SufuKO cytotox inactive | Wnt3a cs inactive
COc1ccc(CN2CCSCC2)c(OC)c1C	Gli-Sufu block 59 | Gli-Sufu confirm inactive | SufuKO cytotox inactive | Wnt3a cs inactive
NNC(=O)C1COc2cc3ccccc3cc2O1 (centres undefined)	none
COc1cccc(C(=O)Nc2cc([N+](=O)[O-])ccc2N2CCN(C)CC2)c1	none | Gli-Sufu confirm inactive | SufuKO cytotox inactive | Wnt3a cs inactive
Cc1ccc(S(=O)(=O)NCCOc2nc(N(C)C)nc(N3CCOCC3)n2)cc1	Gli-Sufu block 95 | Gli-Sufu confirm inactive | SufuKO cytotox inactive | Wnt3a cs inactive
COc1cc2c(cc1OC)C(C(=O)Nc1ccccc1N1CCN(C)CC1)C1c3ccccc3CCN1C2=O (centres undefined)	Gli-Sufu block 56 | Gli-Sufu confirm inactive | SufuKO cytotox inactive | Wnt3a cs inactive
N#C/C(C(=O)N1CCCC1)=C1/N=C(N)c2ccccc21	none
Cc1cccc(N/C(N)=N/c2nc(C(F)(F)F)cc(C(F)(F)F)n2)c1	none
COc1ccccc1OCCNC(=O)CCNC(=O)c1ccccc1OC	none
COc1ccc(/C=N\NC(=O)c2c(C)nc3ccc(Br)cn23)cc1	Cardio protect 60, Gli-Sufu block 61 | Gli-Sufu confirm 50 | SufuKO cytotox 48 | Wnt3a cs inactive
COc1ccc(C(c2nnnn2C2CCCCC2)N2CCN(C/C=C/c3ccccc3)CC2)cc1 (centres undefined)	none (no result: FXN GAA850 act, Gli-Sufu block)
CCC(CC)C(C(=O)NCc1ccccc1)N1CCN(c2cccc(C)c2C)CC1 (centres undefined)	none (no result: FXN GAA850 act, Cardio protect, Gli-Sufu block)
O=C(Nc1nc(-c2cc3ccccc3o2)cs1)c1ccc(S(=O)(=O)N2CCCC2)cc1	none | Gli-Sufu confirm 59 | SufuKO cytotox 30 | Wnt3a cs inactive
COc1cccc(CN2CC(C(=O)NCCOc3ccccc3F)CCC2=O)c1 (centres undefined)	Gli-Sufu block 59 | Gli-Sufu confirm inactive | SufuKO cytotox inactive | Wnt3a cs inactive
O=C(N/N=C\c1c(O)ccc2ccccc12)c1ccc(Cn2cccn2)o1	Gli-Sufu block 58 | Gli-Sufu confirm 69 | SufuKO cytotox 26 | Wnt3a cs 59
O=C(CNC(=O)C(c1ccccc1)c1ccccc1)N/N=C\c1cccc(O)c1	none
CCCCNC(=O)C(CC)(ONc1ccccc1C(F)(F)F)c1ccccc1 (centres undefined)	none
COc1ccc(NC(=O)CSCC(=O)N2c3ccccc3CCc3ccccc32)cc1	Gli-Sufu block 66 | Gli-Sufu confirm inactive | SufuKO cytotox inactive | Wnt3a cs inactive

Screening results (PubChem)
